Measurements reported in PubChem BioAssay (NCATS).
Inconclusive results are not listed. Active and inactive are the calls of the source. Unless noted, calls follow the shape of the dose curve; as a rule, active = well fitted cell-killing curve with a large enough effect; inconclusive = small, poorly fitted or top-dose-only effect; inactive = flat fitted curve, though single readings scatter.

Tests used:
[1] = NCATS anti-infectives library activity on the primary C. elegans qHTS viability assay (AID 1745855; calls by dose curve)
Procedure, shortened: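 Viability is taken from GFP fluorescence of PE254-GFP-FLuc C. elegans imaged by laser cytometry over 7 days. Ten L1 worms per well grow at 21 °C on TOP10 E. coli capsules with titrated compound; levamisole marks toxicity.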

[2] = molecular target: Catechol O-methyltransferase (Homo sapiens) (UniProt P21964); test: Confirmatory Screen for Target Class Profiling of Small Molecule Inhibitors of Methyltransferases (AID 1745852; calls by dose curve; also: potency is read from the fitted curve at half-maximal effect; as to activity change, negative = inhibition: % is scaled to controls: 0 for no effect and ±100 for the full control effect); conditions: MTase-Glo luminescence, SAH detection, recombinant enzyme; measured here: COMT max response; stronger effect = lower value
Catechol O-methyltransferase (Homo sapiens), sequence (P21964 whole entry, looked up): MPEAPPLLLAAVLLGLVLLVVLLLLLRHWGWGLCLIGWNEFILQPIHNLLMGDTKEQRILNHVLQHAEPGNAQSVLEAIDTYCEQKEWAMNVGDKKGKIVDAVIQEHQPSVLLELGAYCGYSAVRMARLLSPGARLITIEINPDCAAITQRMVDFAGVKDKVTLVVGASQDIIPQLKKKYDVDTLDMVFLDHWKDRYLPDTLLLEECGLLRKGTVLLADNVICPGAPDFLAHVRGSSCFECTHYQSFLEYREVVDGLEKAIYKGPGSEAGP

[3] = molecular target: Guanidinoacetate N-methyltransferase (Homo sapiens) (UniProt Q14353); test: as above; conditions: MTase-Glo luminescence, SAH detection, recombinant enzyme; activity change, negative = inhibition: at 57.3 µM (top of the series) unless noted
[4] = molecular target: Nicotinamide N-methyltransferase (Homo sapiens) (UniProt P40261); test: as above; conditions: MTase-Glo luminescence, SAH detection, recombinant enzyme; measured here: NNMT max response; stronger effect = lower value
Nicotinamide N-methyltransferase (Homo sapiens), sequence (P40261 whole entry, looked up): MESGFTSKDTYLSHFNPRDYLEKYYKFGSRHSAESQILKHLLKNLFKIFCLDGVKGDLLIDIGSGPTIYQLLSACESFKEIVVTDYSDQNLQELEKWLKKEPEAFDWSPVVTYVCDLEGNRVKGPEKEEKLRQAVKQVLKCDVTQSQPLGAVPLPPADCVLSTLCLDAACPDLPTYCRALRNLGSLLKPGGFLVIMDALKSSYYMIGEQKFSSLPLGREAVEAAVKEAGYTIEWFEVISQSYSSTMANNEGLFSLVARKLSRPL

[5] = molecular target: Phenylethanolamine N-methyltransferase (Homo sapiens) (UniProt P11086); test: as above; conditions: MTase-Glo luminescence, SAH detection, recombinant enzyme; measured here: PNMT max response; stronger effect = lower value
Phenylethanolamine N-methyltransferase (Homo sapiens), sequence (P11086 whole entry, looked up): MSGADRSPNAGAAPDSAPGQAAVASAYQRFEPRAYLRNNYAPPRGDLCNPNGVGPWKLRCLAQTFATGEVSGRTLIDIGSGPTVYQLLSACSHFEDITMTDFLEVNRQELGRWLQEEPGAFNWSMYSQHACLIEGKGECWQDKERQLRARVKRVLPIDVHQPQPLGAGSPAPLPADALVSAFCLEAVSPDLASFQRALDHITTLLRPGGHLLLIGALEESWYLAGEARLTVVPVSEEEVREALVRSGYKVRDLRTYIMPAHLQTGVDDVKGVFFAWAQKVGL

[6] = NCATS anti-infectives library activity on HEK293 viability as a counter-qHTS vs the C. elegans viability qHTS (AID 1745854);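 also: HEK293 cells exposed to compounds for 24 hr before the viability read; % is scaled to controls: 0 for no effect and ±100 for the full control effect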
Procedure, shortened: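 Cytotoxicity in human HEK293 cells is measured by ATP-dependent CellTiter-Glo luminescence following a 24 hr incubation with titrated library compounds at 37C. Top final concentration is 41.7 uM.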

Q: Which Potency [1] does the source give for `CO[C@@H]1[C@H](N(C)C(=O)c2ccccc2)C[C@H]2O[C@]1(C)n1c3ccccc3c3c4c(c5c6ccccc6n2c5c31)C(=O)NC4` here?
A: inactive

Q: Which results are given for `OC[C@H](Cc1ccccc1)Nc1nc(Oc2ccc3c(c2)CCC3)nc2c1ncn2Cc1ccc(-c2ccccc2)cc1`?
A: activity [2]: -10.9%; activity change, negative = inhibition [3]: -8.58%; activity [4]: -17.3%; activity [5]: -16%

Q: For `CCCS(=O)(=O)Nc1ccc(F)c(C(=O)c2c[nH]c3ncc(-c4ccc(Cl)cc4)cc23)c1F`, which activity [2] is on record?
A: -8.94%

Q: What about the activity change, negative = inhibition [3] of the same compound?
A: -0.0685%

Q: And the activity [4]?
A: -26%

Q: What about the activity [5] of the same compound?
A: -12.4%

Q: Which results are given for `COc1cc(Nc2ncc3c(n2)-c2ccc(Cl)cc2C(c2c(F)cccc2OC)=NC3)ccc1C(=O)O`?
A: activity [2]: 0.763%; activity change, negative = inhibition [3]: 2.21%; activity [4]: -15.5%; activity [5]: 2.42%

Q: Which outcome [6] does the source give for `CN1CCN(CCCN2c3ccccc3Sc3ccc(C(F)(F)F)cc32)CC1` here?
A: inactive

Q: Which outcome [6] does the source give for `O=C(c1cc(Cc2n[nH]c(=O)c3ccccc23)ccc1F)N1CCN(C(=O)C2CC2)CC1` here?
A: inactive

Q: For `COc1cc2c(cc1OC)CN(CCc1ccc(NC(=O)c3cccc4c(=O)c5cccc(OC)c5[nH]c34)cc1)CC2`, which activity [2] is on record?
A: -13%

Q: What about the activity change, negative = inhibition [3] of the same compound?
A: -0.294%

Q: And the activity [4]?
A: -75.2%

Q: And the activity [5]?
A: -10.7%

Q: And the outcome [6]?
A: inactive

Q: Which results are given for `Nc1nccc(-c2ccc3noc(-c4ccc(Cl)cc4)c3c2)n1`?
A: activity [2]: -4.29%; activity change, negative = inhibition [3]: 4.33%; activity [4]: -9.7%; activity [5]: -0.0134%

Q: For `C[C@]1(c2nc3c(C(N)=O)cccc3[nH]2)CCCN1`, which outcome [6] is on record?
A: inactive

Q: With `Cc1ccccc1C(OCCN(C)C)c1ccccc1` (configuration not stated) as the compound, how does the activity [2] read?
A: -2.48%

Q: And the activity change, negative = inhibition [3]?
A: 6.46%

Q: And the activity [4]?
A: -5.32%

Q: And the activity [5]?
A: -1.88%

Q: For `CC(=O)Oc1ccccc1C(=O)O`, which outcome [6] is on record?
A: inactive

Q: Which outcome [6] does the source give for `COc1ccc2nc(S(=O)Cc3ncc(C)c(OC)c3C)[nH]c2c1` (configuration not stated) here?
A: inactive

Q: With `Cc1cnc(Nc2ccc(OCCN3CCCC3)cc2)nc1Nc1cccc(S(=O)(=O)NC(C)(C)C)c1` as the compound, how does the activity [2] read?
A: -12.3%

Q: And the activity change, negative = inhibition [3]?
A: -4.99%

Q: What about the activity [4] of the same compound?
A: -31.4%

Q: What about the activity [5] of the same compound?
A: -8.53%

Q: With `Oc1ccc(C2CNCCc3c2cc(O)c(O)c3Cl)cc1` (configuration not stated) as the compound, how does the activity [2] read?
A: -77.1%

Q: What about the Potency [3] of the same compound?
A: 27.3 µM (active)

Q: What about the activity [4] of the same compound?
A: -15.5%

Q: What about the activity [5] of the same compound?
A: -4.58%

Q: With `O=C1CCC(N2C(=O)c3ccccc3C2=O)C(=O)N1` (configuration not stated) as the compound, how does the outcome [6] read?
A: inactive

Q: Which Potency [1] does the source give for `C#Cc1cccc(Nc2ncnc3cc(OCCOC)c(OCCOC)cc23)c1` here?
A: inactive

Q: With `NC(=O)c1ccc(I)c([N+](=O)[O-])c1` as the compound, how does the outcome [6] read?
A: inactive

Q: Which results are given for `CC(C)(Sc1ccc(CCN(CCCCC2CCCCC2)C(=O)NC2CCCCC2)cc1)C(=O)O`?
A: activity [2]: -3.21%; activity change, negative = inhibition [3]: 2.53%; activity [4]: -46.1%; activity [5]: -8.68%

Q: With `Cn1cnc2c(F)c(Nc3ccc(Br)cc3Cl)c(C(=O)NOCCO)cc21` as the compound, how does the outcome [6] read?
A: inactive
